# For some assays here: Potency and affinity values are given separately. The source made the active and inactive calls.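 How the source made its calls, unless noted: active means primary screen hit whose calcium fluorescence ratio, in both repeats, exceeds the weak agonist control mean by 3 SD; inactive means the rest.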
# Key:
# [1] = system: TRPC4 beta (transient receptor potential cation channel C4), mouse; experiment: activators of mouse TRPC4 channel, confirmation, cell-based, Fluo4 calcium, HEK293 TRPC4beta/mu-opioid, duplicates, 10 µM (AID 2426;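 active means fluorescence ratio normalized to control raised more than 50% in primary screen plus both repeat runs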;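 on activation: percent rise of integrated ratio over buffer wells lacking compound which define 0%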); conditions: Fluo4 calcium fluorescence, at 10 µM; hits give high values
# [2] = system: transient receptor potential cation channel C4 beta (TRPC4), mouse; experiment: activators of mouse TRPC4 channel, confirmation, cell-based, second round, Fluo4, HEK293 TRPC4beta/mu-opioid, 1 µM (AID 2461;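 active means primary screen active and over 50% activation in each of two duplicate runs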); conditions: Fluo4 calcium fluorescence, at 1 µM; hits give high values
# [3] = system: TRPC4 (transient receptor potential cation channel C4 beta), mouse; experiment: positive allosteric modulators of mouse TRPC4, confirmation, cell-based, second round, Fluo-4, HEK293 TRPC4beta/mu-opioid, 1 µM (AID 2554;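 active means primary screen hit whose fluorescence ratio, in both repeats, exceeds the weak agonist control mean by 3 SD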); conditions: DAMGO EC20, Fluo-4 calcium flux, at 1 µM; hits give high values
# [4] = system: TRPC4 beta (transient receptor potential cation channel C4), mouse; experiment: positive allosteric modulators of mouse TRPC4, confirmation, cell-based, Fluo-4, HEK293 TRPC4beta/mu-opioid (AID 2555); conditions: DAMGO EC20, Fluo-4 calcium flux, at 10 µM; hits give high values
# [5] = target: Short transient receptor potential channel 4 (Mus musculus) (UniProt Q9QUQ5); experiment: inhibitors of mouse TRPC4 channel, confirmation, cell-based, Fluo4, HEK293 TRPC4beta/mu-opioid (AID 2636;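 active means calcium signal cut by more than 3 SD below the full-agonist control yet still positive, in both repeats and the earlier primary screen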); conditions: DAMGO, Fluo4 calcium flux, at 10 µM; hits give high values
# [6] = target: Short transient receptor potential channel 4 (Mus musculus) (UniProt Q9QUQ5); experiment: inhibitors of mouse TRPC4 channel, confirmation, cell-based, second round, Fluo4, HEK293 TRPC4beta/mu-opioid, 1 µM (AID 2637;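 active means calcium signal ratio cut to more than 3 SD under the fully stimulated control mean yet still positive, in both repeats and the primary screen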;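 on inhibition: percent of integrated ratio relative to wells lacking test compound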); conditions: Fluo4 calcium flux, DAMGO, at 1 µM; hits give high values
# [7] = target: Short transient receptor potential channel 4 (Mus musculus) (UniProt Q9QUQ5); experiment: mouse TRPC4 channel activators, dose response, cell-based, HEK293 TRPC4/mu-opioid, Fluo-4 calcium (AID 434937;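 active means primary screen activator hit with a dose response curve and TRPC4 channel activation at any tested dose; inactive means no activation, no dose response, or not a primary hit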)
# [8] = target: Short transient receptor potential channel 4 (Mus musculus) (UniProt Q9QUQ5); experiment: mouse TRPC4 channel inhibitors, dose response, cell-based, HEK293 TRPC4/mu-opioid, Fluo-4 calcium (AID 434942;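 active means primary screen inhibitor hit that blocks the TRPC4 channel at some tested dose, yielding a dose curve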)
# [9] = target: Short transient receptor potential channel 6 (Mus musculus) (UniProt Q61143); experiment: inhibition of mouse TRPC6 channel, confirmation, selectivity assay for TRPC4 inhibitor project, cell-based, HEK293, membrane potential dye, duplicate (AID 434948;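 active means active in primary screen and both duplicates, each dropping signal beyond three positive-control SD with fluorescence still positive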); conditions: HEK293 TRPC6, membrane potential dye fluorescence, at 10 µM, stimulated with maximal-effect acetylcholine; hits give high values
# [10] = target: Short transient receptor potential channel 6 (Mus musculus) (UniProt Q61143); experiment: activation of mouse TRPC6 channel, confirmation, selectivity assay for TRPC4 activator project, cell-based, HEK293, membrane potential dye, duplicate (AID 434950;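 active means membrane potential signal rise above negative control mean plus 3 SD in both duplicates, also active in the earlier TRPC4 screen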); conditions: HEK293 TRPC6, membrane potential fluorescence, at 10 µM; hits give high values
# [11] = target: Short transient receptor potential channel 6 (Mus musculus) (UniProt Q61143); experiment: TRPC6 potentiation by TRPC4 potentiator hits, confirmation, selectivity assay for TRPC4 potentiator project, HEK293 cells, membrane potential dye, duplicate (AID 434952;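 active means compound raising the membrane signal above positive-control mean plus 3 SD in both repeats, and a primary screen hit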); conditions: HEK293 TRPC6, membrane potential dye fluorescence, at 10 µM, maximal acetylcholine added after compound; hits give high values
# [12] = target: Short transient receptor potential channel 4 (Mus musculus) (UniProt Q9QUQ5); experiment: calcium flux activators in TRPC4/5HT1a cells, counter-screen for TRPC4 activator project, cell-based, second counter screen, HEK293 TRPC4/5HT1a, Fluo-4 (AID 434977;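 active means calcium signal rise above buffer-control mean plus 5 SD in both duplicates, and also a hit in the primary screen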;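 on activation: plate controls were assay buffer for no effect and maximal serotonin response for full effect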); conditions: Fluo-4 calcium flux, at 10 µM; hits give high values
# [13] = calcium flux inhibitors in TRPC4/5HT1a cells, confirmation, counter-screen for TRPC4 inhibitor project, cell-based, second counter screen, HEK293 TRPC4/5HT1a, Fluo-4 (AID 434978;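 active means primary screen active whose calcium signal fell more than 3 SD beyond the full-serotonin control mean in both duplicate plates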;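 on outcome: serotonin given first at submaximal then at maximal dose after compound preincubation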); conditions: Fluo-4 calcium flux, at 10 µM, serotonin added to trigger calcium flux; hits give high values
# [14] = system: TRPC4 (mouse), co-expressed with 5HT1a in HEK293; experiment: calcium flux potentiators in TRPC4/5HT1a cells, confirmation, counter-screen for TRPC4 potentiator project, cell-based, second counter screen, HEK293 TRPC4/5HT1a, Fluo-4 (AID 434979;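 active means signal rise over 3 SD above mean of control wells given weak agonist, in both repeats and first screen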); conditions: Fluo-4 calcium flux, at 10 µM, serotonin added at its EC20 dose; hits give high values
# [15] = calcium flux activation in mu-opioid HEK293 cells, confirmation, counter-screen for TRPC4 activator project, cell-based, HEK293 mu-opioid receptor line (AID 449723;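 active means hit in primary screen, with calcium signal over 5 SD above buffer well mean in both duplicates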;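 further: counter screen cells carry the mu-opioid receptor alone and lack TRPC4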); conditions: Fluo-4 calcium fluorescence, at 10 µM; hits give high values
# [16] = calcium flux enhancement in mu-opioid HEK293 cells, confirmation, counter-screen for TRPC4 allosteric potentiator project, cell-based, HEK293 mu-opioid receptor line (AID 449724;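 active means calcium signal rise more than 3 SD above the low-dose agonist control mean, in both duplicate plates and the primary screen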); conditions: Fluo-4 calcium flux, at 10 µM, compound added before EC20 DAMGO stimulus; hits give high values
# [17] = target: Short transient receptor potential channel 4 (Mus musculus) (UniProt Q9QUQ5); experiment: TRPC4 positive allosteric modulators, dose response, cell-based, HEK293 TRPC4/mu-opioid, Fluo-4 calcium, EC20 DAMGO (AID 434941;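 active means earlier screen potentiator hit that boosts the TRPC4 ion channel at some dose, with a dose response; inactive means no potentiation, no dose response, or not a prior hit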;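 further: calcium entry triggered by an EC20 dose of DAMGO at the co-expressed mu-opioid receptor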)
# [18] = thallium flux activation in parental CHO cells, counter-screen for KCNQ1 potentiator project (AID 493006;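 active means duplicate-averaged activation above buffer control mean plus 5 SD of those controls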); conditions: parental CHO-K1 cells, FluxOR thallium flux, at 10 µM; hits give high values
# [19] = target: Potassium voltage-gated channel subfamily KQT member 1 (Homo sapiens) (UniProt P51787); experiment: KCNQ1 potassium channel potentiators, confirmation, FluxOR thallium flux, CHO cells, duplicates (AID 493007;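 active means potentiation averaged over duplicate wells exceeding buffer-only control mean by more than 3 SD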;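 further: cells depolarized by a potassium plus thallium sulfate stimulus after compound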); conditions: KCNQ1 cell line, FluxOR thallium flux fluorescence, at 10 µM; hits give high values, % of reference activator effect, buffer zero
# [20] = target: Potassium voltage-gated channel subfamily KQT member 2 (Rattus norvegicus) (UniProt O88943); experiment: rat KCNQ2 channel potentiation, selectivity assay for KCNQ1 potentiator project, KCNQ2-CHO-K1 cells (AID 493009;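 active means mean duplicate potentiation above the buffer control mean plus 5 SD of buffer wells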;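 further: assay conditions were tuned for KCNQ1 rather than KCNQ2 modulators; signal is max minus min fluorescence divided by baseline after thallium stimulus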); conditions: FluxOR thallium flux fluorescence, at 10 µM; hits give high values, scaled: buffer 0, activator control 100
# Potassium voltage-gated channel subfamily KQT member 2 (Rattus norvegicus), sequence (O88943 whole entry, looked up): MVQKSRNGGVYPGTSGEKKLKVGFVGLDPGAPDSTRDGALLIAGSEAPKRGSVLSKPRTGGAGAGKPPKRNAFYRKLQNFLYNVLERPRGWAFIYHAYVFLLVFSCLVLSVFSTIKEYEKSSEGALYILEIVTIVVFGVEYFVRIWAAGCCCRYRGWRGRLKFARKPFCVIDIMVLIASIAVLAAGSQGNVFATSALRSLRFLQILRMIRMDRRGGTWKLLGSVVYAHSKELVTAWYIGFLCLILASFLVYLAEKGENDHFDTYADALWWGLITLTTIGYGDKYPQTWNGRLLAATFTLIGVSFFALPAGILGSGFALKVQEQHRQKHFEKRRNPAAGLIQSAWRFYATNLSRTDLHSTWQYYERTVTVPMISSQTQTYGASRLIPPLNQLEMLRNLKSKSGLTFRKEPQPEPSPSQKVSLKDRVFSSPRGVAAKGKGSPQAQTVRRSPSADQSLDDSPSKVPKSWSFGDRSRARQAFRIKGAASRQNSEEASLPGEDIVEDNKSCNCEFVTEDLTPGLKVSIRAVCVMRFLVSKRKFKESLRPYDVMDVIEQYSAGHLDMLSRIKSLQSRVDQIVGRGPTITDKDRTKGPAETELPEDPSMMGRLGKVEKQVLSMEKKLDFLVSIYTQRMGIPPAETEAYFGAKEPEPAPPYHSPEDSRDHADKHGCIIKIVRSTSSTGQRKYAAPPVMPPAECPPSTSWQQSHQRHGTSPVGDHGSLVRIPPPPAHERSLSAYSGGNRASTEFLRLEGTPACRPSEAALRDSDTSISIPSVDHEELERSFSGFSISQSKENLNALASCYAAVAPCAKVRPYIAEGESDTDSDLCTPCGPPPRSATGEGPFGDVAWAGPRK
# Short transient receptor potential channel 6 (Mus musculus), sequence (Q61143 whole entry, looked up): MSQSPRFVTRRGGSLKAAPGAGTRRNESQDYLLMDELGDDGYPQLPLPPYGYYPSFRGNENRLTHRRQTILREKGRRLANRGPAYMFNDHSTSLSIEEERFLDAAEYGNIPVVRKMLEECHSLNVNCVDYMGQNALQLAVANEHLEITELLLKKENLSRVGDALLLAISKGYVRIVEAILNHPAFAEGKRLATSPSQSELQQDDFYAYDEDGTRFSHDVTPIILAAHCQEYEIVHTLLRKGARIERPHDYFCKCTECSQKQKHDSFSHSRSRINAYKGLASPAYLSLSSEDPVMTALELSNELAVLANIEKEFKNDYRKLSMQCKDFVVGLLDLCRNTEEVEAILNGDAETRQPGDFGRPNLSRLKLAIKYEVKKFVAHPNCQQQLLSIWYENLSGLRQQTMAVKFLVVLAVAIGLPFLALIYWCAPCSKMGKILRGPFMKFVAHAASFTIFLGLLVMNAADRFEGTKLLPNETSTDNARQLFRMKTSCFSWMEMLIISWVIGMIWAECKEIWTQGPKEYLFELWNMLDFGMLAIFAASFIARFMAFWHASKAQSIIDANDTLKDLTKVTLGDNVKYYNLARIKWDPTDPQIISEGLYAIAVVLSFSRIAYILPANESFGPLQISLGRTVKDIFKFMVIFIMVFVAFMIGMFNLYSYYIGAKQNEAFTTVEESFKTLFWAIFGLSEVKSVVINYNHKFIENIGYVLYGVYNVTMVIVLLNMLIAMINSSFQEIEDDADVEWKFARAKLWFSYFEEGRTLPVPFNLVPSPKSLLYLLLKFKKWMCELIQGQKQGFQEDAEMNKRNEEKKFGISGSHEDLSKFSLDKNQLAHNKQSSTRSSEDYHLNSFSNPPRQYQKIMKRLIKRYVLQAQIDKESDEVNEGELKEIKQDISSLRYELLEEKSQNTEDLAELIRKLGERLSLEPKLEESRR
# Short transient receptor potential channel 4 (Mus musculus), sequence (Q9QUQ5 whole entry, looked up): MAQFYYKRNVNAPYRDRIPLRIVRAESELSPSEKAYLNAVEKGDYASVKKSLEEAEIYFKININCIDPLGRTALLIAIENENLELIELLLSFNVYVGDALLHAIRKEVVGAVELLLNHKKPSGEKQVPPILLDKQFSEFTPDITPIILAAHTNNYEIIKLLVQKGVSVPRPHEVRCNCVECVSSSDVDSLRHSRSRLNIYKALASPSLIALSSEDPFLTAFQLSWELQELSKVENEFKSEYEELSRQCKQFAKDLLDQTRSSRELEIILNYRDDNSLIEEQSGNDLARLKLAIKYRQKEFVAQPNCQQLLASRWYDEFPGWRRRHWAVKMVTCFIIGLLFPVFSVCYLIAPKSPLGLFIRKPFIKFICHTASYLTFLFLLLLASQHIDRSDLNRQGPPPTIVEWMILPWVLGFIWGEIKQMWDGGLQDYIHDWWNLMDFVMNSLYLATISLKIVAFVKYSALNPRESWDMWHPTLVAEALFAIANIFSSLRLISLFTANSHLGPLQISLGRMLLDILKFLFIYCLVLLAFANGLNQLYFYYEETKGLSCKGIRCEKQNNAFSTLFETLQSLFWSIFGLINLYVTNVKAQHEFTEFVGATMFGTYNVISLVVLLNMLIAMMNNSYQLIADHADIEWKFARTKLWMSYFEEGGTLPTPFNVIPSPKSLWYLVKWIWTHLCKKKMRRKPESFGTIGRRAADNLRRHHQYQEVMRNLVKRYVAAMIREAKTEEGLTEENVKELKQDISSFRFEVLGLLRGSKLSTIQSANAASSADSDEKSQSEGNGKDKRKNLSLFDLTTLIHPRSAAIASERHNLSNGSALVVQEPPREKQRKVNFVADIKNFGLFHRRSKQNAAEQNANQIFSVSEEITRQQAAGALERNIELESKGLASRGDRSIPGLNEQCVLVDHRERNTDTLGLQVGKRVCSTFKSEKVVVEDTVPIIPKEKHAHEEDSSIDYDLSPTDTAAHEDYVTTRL
# Potassium voltage-gated channel subfamily KQT member 1 (Homo sapiens), sequence (P51787 whole entry, looked up): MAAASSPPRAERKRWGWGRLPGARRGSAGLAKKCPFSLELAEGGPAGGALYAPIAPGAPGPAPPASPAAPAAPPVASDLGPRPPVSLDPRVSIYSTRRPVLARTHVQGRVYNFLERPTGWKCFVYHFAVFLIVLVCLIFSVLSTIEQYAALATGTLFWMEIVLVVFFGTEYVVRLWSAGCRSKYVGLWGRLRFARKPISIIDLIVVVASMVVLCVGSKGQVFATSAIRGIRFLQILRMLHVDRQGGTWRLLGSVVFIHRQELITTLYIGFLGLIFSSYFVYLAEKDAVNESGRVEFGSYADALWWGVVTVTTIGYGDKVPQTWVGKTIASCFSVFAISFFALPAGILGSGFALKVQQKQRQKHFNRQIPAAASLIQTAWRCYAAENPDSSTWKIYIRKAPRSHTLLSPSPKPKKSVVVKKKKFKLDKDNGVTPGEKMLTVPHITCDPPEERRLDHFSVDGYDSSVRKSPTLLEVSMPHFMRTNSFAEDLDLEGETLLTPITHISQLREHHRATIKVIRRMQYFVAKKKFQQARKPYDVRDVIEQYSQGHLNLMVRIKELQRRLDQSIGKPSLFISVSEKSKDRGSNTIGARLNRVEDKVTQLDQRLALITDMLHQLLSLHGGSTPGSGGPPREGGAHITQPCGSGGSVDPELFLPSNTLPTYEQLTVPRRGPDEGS
smiles,measurement,setting,value
O=[N+]([O-])c1ccc(/C=N/Nc2nc(N3CCCCC3)nc(N3CCCCC3)n2)o1,outcome,[1],inactive
same,outcome,[2],inactive
same,outcome,[3],inactive
same,potentiation,[4],21% (active)
same,outcome,[5],inactive
same,outcome,[6],inactive
same,outcome,[7],inactive
same,outcome,[8],inactive
same,outcome,[9],inactive
same,outcome,[10],inactive
same,outcome,[11],inactive
same,outcome,[12],inactive
same,outcome,[13],inactive
same,potentiation,[14],59.2% (active)
same,outcome,[15],inactive
same,outcome,[16],inactive
Cc1ccc(/C=C/C(=O)c2ccc(O)cc2)cc1,outcome,[1],inactive
same,outcome,[2],inactive
same,outcome,[3],inactive
same,outcome,[4],inactive
same,inhibition,[5],76% (active)
same,inhibition,[6],38% (active)
same,outcome,[7],inactive
same,outcome,[17],inactive
same,outcome,[9],inactive
same,outcome,[10],inactive
same,outcome,[11],inactive
same,outcome,[12],inactive
same,inhibition,[13],15.8% (active)
same,outcome,[14],inactive
same,outcome,[15],inactive
same,outcome,[16],inactive
same,outcome,[18],inactive
same,outcome,[19],inactive
same,outcome,[20],inactive
CC1=NN(c2ccccc2)C(=O)/C1=C/c1c(O)n(-c2ccc(F)c(Cl)c2)[nH]c1=O,outcome,[1],inactive
same,outcome,[2],inactive
same,outcome,[3],inactive
same,outcome,[4],inactive
same,inhibition,[5],97% (active)
same,outcome,[6],inactive
same,outcome,[7],inactive
same,outcome,[17],inactive
same,outcome,[9],inactive
same,outcome,[10],inactive
same,outcome,[11],inactive
same,outcome,[12],inactive
same,inhibition,[13],17.1% (active)
same,outcome,[14],inactive
same,outcome,[15],inactive
same,outcome,[16],inactive
same,outcome,[18],inactive
same,outcome,[19],inactive
same,outcome,[20],inactive
Cc1cc2oc(C(=O)N(Cc3ccccc3)C3CCS(=O)(=O)C3)cc(=O)c2cc1Cl (stereo not given),outcome,[1],inactive
same,outcome,[2],inactive
same,outcome,[3],inactive
same,potentiation,[4],47% (active)
same,outcome,[5],inactive
same,outcome,[6],inactive
same,outcome,[7],inactive
same,outcome,[8],inactive
same,outcome,[9],inactive
same,outcome,[10],inactive
same,outcome,[11],inactive
same,outcome,[12],inactive
same,outcome,[13],inactive
same,potentiation,[14],68.1% (active)
same,outcome,[15],inactive
same,outcome,[16],inactive
CC1Cc2ccccc2N1C(=O)CSc1nc2c(c(=O)n(C)c(=O)n2C)n1Cc1ccc(F)cc1 (stereo not given),outcome,[1],inactive
same,outcome,[2],inactive
same,potentiation,[3],36% (active)
same,potentiation,[4],40% (active)
same,outcome,[5],inactive
same,outcome,[6],inactive
same,outcome,[7],inactive
same,outcome,[8],inactive
same,outcome,[9],inactive
same,outcome,[10],inactive
same,outcome,[11],inactive
same,outcome,[12],inactive
same,outcome,[13],inactive
same,potentiation,[14],67.1% (active)
same,outcome,[15],inactive
same,outcome,[16],inactive
Cc1ccc(C(C)C)cc1OCCCCN1CCCC1,outcome,[1],inactive
same,outcome,[2],inactive
same,potentiation,[3],15% (active)
same,potentiation,[4],12% (active)
same,outcome,[5],inactive
same,outcome,[6],inactive
same,outcome,[7],inactive
same,outcome,[8],inactive
same,outcome,[9],inactive
same,outcome,[10],inactive
same,outcome,[11],inactive
same,outcome,[12],inactive
same,outcome,[13],inactive
same,potentiation,[14],6.54% (active)
same,outcome,[15],inactive
same,outcome,[16],inactive
Cc1cc(C(C)(C)C)c(O)c(C)c1CC1=NCCN1,outcome,[1],inactive
same,outcome,[2],inactive
same,outcome,[3],inactive
same,potentiation,[4],14% (active)
same,outcome,[5],inactive
same,outcome,[6],inactive
same,outcome,[7],inactive
same,outcome,[8],inactive
same,outcome,[9],inactive
same,outcome,[10],inactive
same,outcome,[11],inactive
same,outcome,[12],inactive
same,outcome,[13],inactive
same,outcome,[14],inactive
same,outcome,[15],inactive
same,outcome,[16],inactive
O=C(Nc1cccc(Cl)c1)N1CCN(C/C=C/c2ccccc2)CC1,outcome,[1],inactive
same,outcome,[2],inactive
same,outcome,[3],inactive
same,outcome,[4],inactive
same,outcome,[5],inactive
same,outcome,[6],inactive
same,outcome,[7],inactive
same,outcome,[8],inactive
same,outcome,[9],inactive
same,outcome,[10],inactive
same,outcome,[11],inactive
same,outcome,[12],inactive
same,outcome,[13],inactive
same,potentiation,[14],19.8% (active)
same,outcome,[15],inactive
same,outcome,[16],inactive
O=C(NC(=S)NNC(=O)c1cccs1)c1ccc(Br)o1,activation,[1],202% (active)
same,outcome,[2],inactive
same,outcome,[3],inactive
same,outcome,[4],inactive
same,outcome,[5],inactive
same,outcome,[6],inactive
same,outcome,[17],inactive
same,outcome,[8],inactive
same,outcome,[9],inactive
same,outcome,[10],inactive
same,outcome,[11],inactive
same,activation,[12],117% (active)
same,outcome,[13],inactive
same,outcome,[14],inactive
same,activation,[15],28.6% (active)
same,outcome,[16],inactive
CC1=C(C(=O)NCc2ccccc2)C(c2cc(Br)cc(Br)c2OC(C)C)NC(=O)N1 (stereo not given),outcome,[1],inactive
same,outcome,[2],inactive
same,outcome,[3],inactive
same,potentiation,[4],28% (active)
same,outcome,[5],inactive
same,outcome,[6],inactive
same,outcome,[7],inactive
same,outcome,[8],inactive
same,outcome,[9],inactive
same,outcome,[10],inactive
same,outcome,[11],inactive
same,outcome,[12],inactive
same,outcome,[13],inactive
same,potentiation,[14],11.7% (active)
same,outcome,[15],inactive
same,outcome,[16],inactive
c1ccc(-c2nc(N3CCNCC3)nc3ccccc23)cc1,outcome,[1],inactive
same,outcome,[2],inactive
same,potentiation,[3],19% (active)
same,outcome,[4],inactive
same,outcome,[5],inactive
same,outcome,[6],inactive
same,outcome,[7],inactive
same,outcome,[8],inactive
same,outcome,[9],inactive
same,outcome,[10],inactive
same,outcome,[11],inactive
same,outcome,[12],inactive
same,outcome,[13],inactive
same,outcome,[14],inactive
same,outcome,[15],inactive
same,outcome,[16],inactive
O=c1[nH][nH]c(-c2ccccc2)c1C=Nc1ccc(Cl)cc1,outcome,[1],inactive
same,outcome,[2],inactive
same,outcome,[3],inactive
same,outcome,[4],inactive
same,outcome,[5],inactive
same,outcome,[6],inactive
same,outcome,[7],inactive
same,outcome,[8],inactive
same,outcome,[9],inactive
same,outcome,[10],inactive
same,outcome,[11],inactive
same,outcome,[12],inactive
same,outcome,[13],inactive
same,potentiation,[14],79.8% (active)
same,outcome,[15],inactive
same,outcome,[16],inactive
N#CC1=C(N)C(C#N)(C#N)C(c2cccnc2)C2CC(c3ccccc3)CC=C12 (stereo not given),outcome,[1],inactive
same,outcome,[2],inactive
same,outcome,[3],inactive
same,potentiation,[4],77% (active)
same,outcome,[5],inactive
same,outcome,[6],inactive
same,outcome,[7],inactive
same,outcome,[8],inactive
same,outcome,[9],inactive
same,outcome,[10],inactive
same,outcome,[11],inactive
same,outcome,[12],inactive
same,outcome,[13],inactive
same,potentiation,[14],9.65% (active)
same,outcome,[15],inactive
same,outcome,[16],inactive
Cc1ccc(Cn2c(=N)c(C(=O)NC3CCCC3)cc3c(=O)n4ccccc4nc32)cc1,activation,[1],206% (active)
same,outcome,[2],inactive
same,potentiation,[3],8% (active)
same,outcome,[4],inactive
same,outcome,[5],inactive
same,outcome,[6],inactive
same,outcome,[7],inactive
same,outcome,[8],inactive
same,outcome,[9],inactive
same,outcome,[10],inactive
same,outcome,[11],inactive
same,outcome,[12],inactive
same,outcome,[13],inactive
same,potentiation,[14],41.6% (active)
same,outcome,[15],inactive
same,outcome,[16],inactive
